Measured values: publication PMC12820563, “FoxP3 forms a head-to-head dimer in vivo and stabilizes its multimerization on adjacent microsatellites”
Whole data set: some 16,000 sequences, median “rpm ratio (pull-down/input)” near 0.5, cut for the highest 2% near 5.5. What follows is part of a selection rich in the highest values, with near analogues and random picks from the rest.

Biological target: T1, MBP-FoxP3dN (Mus musculus, UniProt Q99JB6 188-423)
T1 sequence: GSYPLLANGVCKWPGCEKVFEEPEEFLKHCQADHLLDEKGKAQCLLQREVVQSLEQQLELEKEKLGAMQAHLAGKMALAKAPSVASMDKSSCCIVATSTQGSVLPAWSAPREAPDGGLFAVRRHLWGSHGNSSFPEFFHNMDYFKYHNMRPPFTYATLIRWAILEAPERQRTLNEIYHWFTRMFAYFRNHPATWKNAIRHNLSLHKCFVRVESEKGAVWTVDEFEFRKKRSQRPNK
Assay: PD-seq (MBP pull-down with sequencing); 20 mM Tris-HCl pH 7.5, 100 mM NaCl, 1.5 mM MgCl2, 0.4 uM protein, 0.1 uM dsDNA library, 30 min, room temperature, amylose pull-down; high values mean tight binding
Settings: protein: recombinant; tags: His6-MBP; chain copies: 2; dsDNA, one strand shown
In short: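 His6-MBP-tagged mouse FoxP3 or FoxP1 fragment lacking the N-terminus, expressed in E. coli, was mixed at 0.4 µM with 0.1 µM Klenow-filled double-stranded degenerate DNA library. Incubation was 30 min at room temperature in Tris pH 7.5 buffer with NaCl and MgCl2. Complexes were caught on amylose resin and washed three times; DNA was released with proteinase K, PCR-barcoded and Illumina-sequenced. Binding is reads-per-million enrichment, pull-down over input, with replicates pooled.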

Sequence	binding signal
GATGATTGTTCTCCCAGCTGATGAATTTTGTTTTTCGAGTAAACAAATTTTCCTAATCTTTCTGTTCAAGCGCCATCTAC	7.43 RPM ratio (pull-down/input)
GATGATTGTTCTCCCAGCTGATGAATTAAATACATCGAGTAAACAAATTTTCCTAATCTTTCTGTTCAAGCGCCATCTAC	0.687 RPM ratio (pull-down/input)
GATGATTGTTCTCCCAGCTGATGAATTAACTGTTTCGAGTAAACAAATTTTCCTAATCTTTCTGTTCAAGCGCCATCTAC	0.641 RPM ratio (pull-down/input)
GATGATTGTTCTCCCAGCTGATGAATTTGGGTGTTCGAGTAAACAAATTTTCCTAATCTTTCTGTTCAAGCGCCATCTAC	1.11 RPM ratio (pull-down/input)
GATGATTGTTCTCCCAGCTGATGAATTTGCGGCATCGAGTAAACAAATTTTCCTAATCTTTCTGTTCAAGCGCCATCTAC	1.14 RPM ratio (pull-down/input)
GATGATTGTTCTCCCAGCTGATGAATTTTACGCATCGAGTAAACAAATTTTCCTAATCTTTCTGTTCAAGCGCCATCTAC	1.01 RPM ratio (pull-down/input)
GATGATTGTTCTCCCAGCTGATGAATTGGTATGGTCGAGTAAACAAATTTTCCTAATCTTTCTGTTCAAGCGCCATCTAC	1.45 RPM ratio (pull-down/input)
GATGATTGTTCTCCCAGCTGATGAATTGCCCAAATCGAGTAAACAAATTTTCCTAATCTTTCTGTTCAAGCGCCATCTAC	0.385 RPM ratio (pull-down/input)
GATGATTGTTCTCCCAGCTGATGAATTTATTGACTCGAGTAAACAAATTTTCCTAATCTTTCTGTTCAAGCGCCATCTAC	5.75 RPM ratio (pull-down/input)
GATGATTGTTCTCCCAGCTGATGAATTAGTTAGTTCGAGTAAACAAATTTTCCTAATCTTTCTGTTCAAGCGCCATCTAC	4.22 RPM ratio (pull-down/input)
GATGATTGTTCTCCCAGCTGATGAATTGTGGTTTTCGAGTAAACAAATTTTCCTAATCTTTCTGTTCAAGCGCCATCTAC	2.03 RPM ratio (pull-down/input)
GATGATTGTTCTCCCAGCTGATGAATTGAGTACTTCGAGTAAACAAATTTTCCTAATCTTTCTGTTCAAGCGCCATCTAC	0.524 RPM ratio (pull-down/input)
GATGATTGTTCTCCCAGCTGATGAATTTCCTCCCTCGAGTAAACAAATTTTCCTAATCTTTCTGTTCAAGCGCCATCTAC	0.223 RPM ratio (pull-down/input)
GATGATTGTTCTCCCAGCTGATGAATTTACCGGATCGAGTAAACAAATTTTCCTAATCTTTCTGTTCAAGCGCCATCTAC	0.251 RPM ratio (pull-down/input)
GATGATTGTTCTCCCAGCTGATGAATTTTTTACATCGAGTAAACAAATTTTCCTAATCTTTCTGTTCAAGCGCCATCTAC	0.25 RPM ratio (pull-down/input)
GATGATTGTTCTCCCAGCTGATGAATTTAGAGACTCGAGTAAACAAATTTTCCTAATCTTTCTGTTCAAGCGCCATCTAC	0.585 RPM ratio (pull-down/input)
GATGATTGTTCTCCCAGCTGATGAATTTGCGTATTCGAGTAAACAAATTTTCCTAATCTTTCTGTTCAAGCGCCATCTAC	4.16 RPM ratio (pull-down/input)
GATGATTGTTCTCCCAGCTGATGAATTGGCCCTCTCGAGTAAACAAATTTTCCTAATCTTTCTGTTCAAGCGCCATCTAC	0.358 RPM ratio (pull-down/input)
GATGATTGTTCTCCCAGCTGATGAATTTCGGCATTCGAGTAAACAAATTTTCCTAATCTTTCTGTTCAAGCGCCATCTAC	5.76 RPM ratio (pull-down/input)
GATGATTGTTCTCCCAGCTGATGAATTCTCTGTATCGAGTAAACAAATTTTCCTAATCTTTCTGTTCAAGCGCCATCTAC	0.441 RPM ratio (pull-down/input)
GATGATTGTTCTCCCAGCTGATGAATTTCTGTGTTCGAGTAAACAAATTTTCCTAATCTTTCTGTTCAAGCGCCATCTAC	0.716 RPM ratio (pull-down/input)

Sequence	binding signal
GATGATTGTTCTCCCAGCTGATGAATTGGCGGCCTCGAGTAAACAAATTTTCCTAATCTTTCTGTTCAAGCGCCATCTAC	0.449 RPM ratio (pull-down/input)
GATGATTGTTCTCCCAGCTGATGAATTGCTACCGTCGAGTAAACAAATTTTCCTAATCTTTCTGTTCAAGCGCCATCTAC	0.615 RPM ratio (pull-down/input)
GATGATTGTTCTCCCAGCTGATGAATTGTCCTACTCGAGTAAACAAATTTTCCTAATCTTTCTGTTCAAGCGCCATCTAC	0.368 RPM ratio (pull-down/input)
GATGATTGTTCTCCCAGCTGATGAATTGCTTATATCGAGTAAACAAATTTTCCTAATCTTTCTGTTCAAGCGCCATCTAC	1.61 RPM ratio (pull-down/input)
GATGATTGTTCTCCCAGCTGATGAATTGACGTCTTCGAGTAAACAAATTTTCCTAATCTTTCTGTTCAAGCGCCATCTAC	0.448 RPM ratio (pull-down/input)
GATGATTGTTCTCCCAGCTGATGAATTCAGCATCTCGAGTAAACAAATTTTCCTAATCTTTCTGTTCAAGCGCCATCTAC	6.49 RPM ratio (pull-down/input)
GATGATTGTTCTCCCAGCTGATGAATTAGGTCCTTCGAGTAAACAAATTTTCCTAATCTTTCTGTTCAAGCGCCATCTAC	0.354 RPM ratio (pull-down/input)
GATGATTGTTCTCCCAGCTGATGAATTTCGTGCATCGAGTAAACAAATTTTCCTAATCTTTCTGTTCAAGCGCCATCTAC	1.22 RPM ratio (pull-down/input)
GATGATTGTTCTCCCAGCTGATGAATTGCGCCTTTCGAGTAAACAAATTTTCCTAATCTTTCTGTTCAAGCGCCATCTAC	6.82 RPM ratio (pull-down/input)
GATGATTGTTCTCCCAGCTGATGAATTGTTCACGTCGAGTAAACAAATTTTCCTAATCTTTCTGTTCAAGCGCCATCTAC	0.396 RPM ratio (pull-down/input)
GATGATTGTTCTCCCAGCTGATGAATTTATTGGTTCGAGTAAACAAATTTTCCTAATCTTTCTGTTCAAGCGCCATCTAC	5.89 RPM ratio (pull-down/input)
GATGATTGTTCTCCCAGCTGATGAATTCTGCGGCTCGAGTAAACAAATTTTCCTAATCTTTCTGTTCAAGCGCCATCTAC	1.01 RPM ratio (pull-down/input)
GATGATTGTTCTCCCAGCTGATGAATTGGACCATTCGAGTAAACAAATTTTCCTAATCTTTCTGTTCAAGCGCCATCTAC	0.374 RPM ratio (pull-down/input)
GATGATTGTTCTCCCAGCTGATGAATTGCTCCAATCGAGTAAACAAATTTTCCTAATCTTTCTGTTCAAGCGCCATCTAC	0.467 RPM ratio (pull-down/input)
GATGATTGTTCTCCCAGCTGATGAATTTGTATGTTCGAGTAAACAAATTTTCCTAATCTTTCTGTTCAAGCGCCATCTAC	6.63 RPM ratio (pull-down/input)
GATGATTGTTCTCCCAGCTGATGAATTTCTGTAGTCGAGTAAACAAATTTTCCTAATCTTTCTGTTCAAGCGCCATCTAC	0.385 RPM ratio (pull-down/input)
GATGATTGTTCTCCCAGCTGATGAATTAGTTATGTCGAGTAAACAAATTTTCCTAATCTTTCTGTTCAAGCGCCATCTAC	3.79 RPM ratio (pull-down/input)
GATGATTGTTCTCCCAGCTGATGAATTTAGCTACTCGAGTAAACAAATTTTCCTAATCTTTCTGTTCAAGCGCCATCTAC	1.83 RPM ratio (pull-down/input)
GATGATTGTTCTCCCAGCTGATGAATTTGTTGTTTCGAGTAAACAAATTTTCCTAATCTTTCTGTTCAAGCGCCATCTAC	7.66 RPM ratio (pull-down/input)
GATGATTGTTCTCCCAGCTGATGAATTTTGAGCCTCGAGTAAACAAATTTTCCTAATCTTTCTGTTCAAGCGCCATCTAC	0.568 RPM ratio (pull-down/input)
GATGATTGTTCTCCCAGCTGATGAATTAGCATTTTCGAGTAAACAAATTTTCCTAATCTTTCTGTTCAAGCGCCATCTAC	4 RPM ratio (pull-down/input)

Sequence	binding signal
GATGATTGTTCTCCCAGCTGATGAATTATATATATCGAGTAAACAAATTTTCCTAATCTTTCTGTTCAAGCGCCATCTAC	1.27 RPM ratio (pull-down/input)
GATGATTGTTCTCCCAGCTGATGAATTTTTGTTATCGAGTAAACAAATTTTCCTAATCTTTCTGTTCAAGCGCCATCTAC	2.29 RPM ratio (pull-down/input)
GATGATTGTTCTCCCAGCTGATGAATTTTCTCGCTCGAGTAAACAAATTTTCCTAATCTTTCTGTTCAAGCGCCATCTAC	0.241 RPM ratio (pull-down/input)
GATGATTGTTCTCCCAGCTGATGAATTTTCAACTTCGAGTAAACAAATTTTCCTAATCTTTCTGTTCAAGCGCCATCTAC	0.307 RPM ratio (pull-down/input)
GATGATTGTTCTCCCAGCTGATGAATTAGGACATTCGAGTAAACAAATTTTCCTAATCTTTCTGTTCAAGCGCCATCTAC	0.784 RPM ratio (pull-down/input)
GATGATTGTTCTCCCAGCTGATGAATTTGCCTTTTCGAGTAAACAAATTTTCCTAATCTTTCTGTTCAAGCGCCATCTAC	2.1 RPM ratio (pull-down/input)
GATGATTGTTCTCCCAGCTGATGAATTTAGATTATCGAGTAAACAAATTTTCCTAATCTTTCTGTTCAAGCGCCATCTAC	1.31 RPM ratio (pull-down/input)
GATGATTGTTCTCCCAGCTGATGAATTGCATTCCTCGAGTAAACAAATTTTCCTAATCTTTCTGTTCAAGCGCCATCTAC	3.39 RPM ratio (pull-down/input)
GATGATTGTTCTCCCAGCTGATGAATTGTGCAATTCGAGTAAACAAATTTTCCTAATCTTTCTGTTCAAGCGCCATCTAC	6.39 RPM ratio (pull-down/input)
GATGATTGTTCTCCCAGCTGATGAATTTTTTGTATCGAGTAAACAAATTTTCCTAATCTTTCTGTTCAAGCGCCATCTAC	0.521 RPM ratio (pull-down/input)
GATGATTGTTCTCCCAGCTGATGAATTGGTTTGCTCGAGTAAACAAATTTTCCTAATCTTTCTGTTCAAGCGCCATCTAC	4.24 RPM ratio (pull-down/input)
GATGATTGTTCTCCCAGCTGATGAATTCGTTTTGTCGAGTAAACAAATTTTCCTAATCTTTCTGTTCAAGCGCCATCTAC	3.54 RPM ratio (pull-down/input)
GATGATTGTTCTCCCAGCTGATGAATTCCGAACTTCGAGTAAACAAATTTTCCTAATCTTTCTGTTCAAGCGCCATCTAC	0.253 RPM ratio (pull-down/input)
GATGATTGTTCTCCCAGCTGATGAATTGTTTGCCTCGAGTAAACAAATTTTCCTAATCTTTCTGTTCAAGCGCCATCTAC	5.67 RPM ratio (pull-down/input)
GATGATTGTTCTCCCAGCTGATGAATTAGTCTGATCGAGTAAACAAATTTTCCTAATCTTTCTGTTCAAGCGCCATCTAC	0.373 RPM ratio (pull-down/input)
GATGATTGTTCTCCCAGCTGATGAATTCGCGCCATCGAGTAAACAAATTTTCCTAATCTTTCTGTTCAAGCGCCATCTAC	2.63 RPM ratio (pull-down/input)
GATGATTGTTCTCCCAGCTGATGAATTGCTACCATCGAGTAAACAAATTTTCCTAATCTTTCTGTTCAAGCGCCATCTAC	0.894 RPM ratio (pull-down/input)
GATGATTGTTCTCCCAGCTGATGAATTGACGCATTCGAGTAAACAAATTTTCCTAATCTTTCTGTTCAAGCGCCATCTAC	5.74 RPM ratio (pull-down/input)
GATGATTGTTCTCCCAGCTGATGAATTGATCATTTCGAGTAAACAAATTTTCCTAATCTTTCTGTTCAAGCGCCATCTAC	0.757 RPM ratio (pull-down/input)
GATGATTGTTCTCCCAGCTGATGAATTGTTTACATCGAGTAAACAAATTTTCCTAATCTTTCTGTTCAAGCGCCATCTAC	8.09 RPM ratio (pull-down/input)
GATGATTGTTCTCCCAGCTGATGAATTAGTTCTTTCGAGTAAACAAATTTTCCTAATCTTTCTGTTCAAGCGCCATCTAC	0.409 RPM ratio (pull-down/input)
